Here are results for 46 compounds from PubChem BioAssay AID602393 (Broad Institute, 2012).

Screen size: about 350,000 compounds; about 7,000 (2%) were called active. The entries come from a sample that favours actives as a whole. Values without a mark were called inactive. Cut-off read from the data, not from the text of the source: active = activation above about 40%; inconclusive = no clear call, values can overlap the other calls; inactive = below that.

The assay is described as follows: Bmi1 luciferase reporter increase in mESCs, primary screen, esBAF inhibitor project, mouse ES cells, Bmi1 luciferase knock-in, single point (AID 602393).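 Note: 0% = median of the plate's neutral control wells and 100% = double that signal; a rise in the Bmi1 reporter signal indicates esBAF inhibition.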 The conditions noted are these: 24 h, at 12.5 µM, hits give high values, 100% = twice the neutral-well signal. Background: A reporter such as luciferase makes a cellular process visible.
Turning to `CC(=O)Nc1ccc2c(c1)C(=O)N(C)[C@@H]1CC[C@H](CC(=O)NCc3ccccc3)O[C@H]1CO2`, the reporter increase was -6.55%.

Take `O=C(NC[C@@H]1N[C@@H](CO)[C@H]1c1ccc(-c2cccnc2)cc1)c1cccc(F)c1`: the reporter increase was 5.54%.

With `O=C(Nc1cccc(F)c1)NC1CCCCCCC1`, the reporter increase is 59.1% (active). To `CCc1cc2c(=O)c(-c3ccon3)c(N)oc2cc1OC` belongs 50.4% (active); to `C[C@@H]1CN([C@@H](C)CO)C(=O)c2cc(NS(=O)(=O)c3cn(C)cn3)ccc2O[C@@H](C)CCCCO[C@H]1CN(C)S(=O)(=O)c1cccs1`, -0.192%.

Take `COCCCNc1ccn2nc(-c3ccc(CC(C)C)cc3)cc2n1`: the reporter increase was 24.7%. With `Cn1nnc2cc(C(=O)NCCC3=CCCCC3)ccc21`, the reporter increase is -7.14%.

As for `CS(=O)(=O)Nc1cccc(C2=NN(S(=O)(=O)c3ccccc3)C(c3cccs3)C2)c1` (stereo not given), the reporter increase was -7.36%. To `C[C@@H]1CN([C@@H](C)CO)C(=O)Cc2cc(NC(=O)Nc3cccc4ccccc34)ccc2O[C@@H]1CN(C)CC1CCCCC1` belongs -7.15%; to `O=C1C=C(c2ccc(Cl)cc2)C(=O)N1Nc1ccccc1`, -0.361%. To `Cc1cc(C(=O)NCCc2ccc(Cl)cc2)c(C)o1` belongs 55.1% (active); to `COC(=O)C[C@@H]1CC[C@@H]2[C@@H](COc3ccc(NC(=O)C4CCOCC4)cc3C(=O)N2C)O1`, 1.18%. To `COc1ccc(CN2C[C@@H](C)[C@H](OC)CN(C)C(=O)c3cc(NC(C)=O)ccc3OC[C@@H]2C)cc1` belongs 1.02%; to `O=C(N/N=C/c1cccc(Br)c1)c1ccc(N2CCCC2=O)cc1`, 7.79%; to `CC(=O)Nc1cccc(-c2cnc3ccccc3n2)c1`, 72.3% (active). Take `O=C(C[C@H]1CC[C@H]2[C@@H](COC[C@@H](O)CN2CCC(F)(F)F)O1)NCc1ccc2c(c1)OCO2`: the reporter increase was -0.0255%. As for `C[C@H]1CN([C@@H](C)CO)S(=O)(=O)c2ccc(-c3ccccc3)cc2O[C@H]1CN(C)C(=O)CC1CC1`, the figure is -0.183%. To `O=C(CN1CCSCC1)N/N=C/c1ccc(F)cc1` belongs 5%. To `Cc1ccc(C)c(NC(=O)c2ccc(OC(=O)c3ccco3)cc2)c1` belongs 5.84%; to `Cc1ccc(NC(=O)C2CC(=O)N(c3ccc4c(c3)OCCO4)C2)cc1S(=O)(=O)N1CCCCCC1` (stereo not given), 1.1%; to `COCC(=O)Nc1ccc2c(c1)C(=O)N(C)C[C@H](OC)[C@@H](C)CN(CC1CC1)[C@@H](C)CO2`, -0.99%.

Regarding `COc1ccccc1C(=O)N1C[C@H]2[C@@H](c3ccccc31)[C@H](CO)N2C(=O)C1CC1`, the reporter increase is -3.8%. As for `Cc1ccc(SCC(=O)c2cc(C)c(OC(=S)N(C)C)c(C)c2)cc1`, the figure is 45.8% (active).

For the compound `Cc1ccc(N2C(=O)SC(N(CC(=O)O)c3ccc(C)cc3)C2=O)cc1` (stereo not given), the reporter increase is -3.76%. To `COCC#Cc1cnc2c(c1)C(=O)N([C@H](C)CO)C[C@H](C)[C@H](CN(C)Cc1ccc(-c3ccccc3)cc1)O2` belongs -4.32%; to `Cc1ccccc1S(=O)(=O)NCC[C@@H]1CC[C@H](NC(=O)C2CCCCC2)[C@@H](CO)O1`, 4.09%. To `Cc1cccc(NC(=S)NC(=O)c2ccc(Br)o2)c1` belongs 52.3% (active); to `Cc1ccc(NC(=O)COc2ccc(/C=N\NC(=O)c3cccnc3)cc2)cc1C`, 1.32%. To `C[C@H]1CN([C@@H](C)CO)S(=O)(=O)c2ccc(-c3ccncc3)cc2O[C@@H]1CN(C)C(=O)CC1CC1` belongs -3.03%. Turning to `C[C@H](CO)N1C[C@H](C)[C@H](CN(C)C(=O)C2CCOCC2)Oc2ncc(-c3ccccc3F)cc2C1=O`, the reporter increase was -0.932%. As for `CN1c2ccc(C#Cc3cccnc3)cc2[C@@H]2[C@@H](CCN2S(=O)(=O)c2ccccc2)[C@H]1CO`, the figure is 11.3%; as for `CCCNC(=O)C[C@H]1CC[C@H]2[C@H](COc3ccc(NC(=O)CC)cc3C(=O)N2C)O1`, 2.93%. On to `CC(=O)c1cc(C#N)c(SCC(=O)Nc2nccs2)nc1C`, for which the reporter increase is 64.7% (active). For the compound `O=C(NCCCN1CCOCC1)c1cc(-c2ccccc2F)no1`, the reporter increase was 19.6%. To `COc1ccc(S(=O)(=O)N(C)C[C@@H]2OCCCC[C@@H](C)Oc3ccc(N(C)C)cc3C(=O)N([C@@H](C)CO)C[C@@H]2C)cc1` belongs -1.73%; to `O=C(Nc1ccccc1)N1CCN(Cc2ccccc2)CC1`, 40.2% (active); to `CO[C@H]1CN(C)C(=O)c2ccc(NC(=O)c3cc(C)on3)cc2OC[C@H](C)N(C)C[C@H]1C`, -3.45%.

Take `CCN1[C@@H]2c3cccc(=O)n3C[C@H]1[C@H](CO)[C@H]2C(=O)NC1Cc2ccccc2C1`: the reporter increase was -2%. On to `O=C(Nc1cccc(Cl)c1)N1C[C@@H]2[C@H](c3ccccc31)[C@H](CO)N2C(=O)C1CC1`, for which the reporter increase is -2.51%. Consider `CO[C@@H]1CN(C)C(=O)c2cc(NC(=O)C3CC3)ccc2OC[C@@H](C)N(C(=O)c2ccccc2F)C[C@@H]1C`, for which the reporter increase is -20.7%. `COc1ccc(NC(=O)CCNC(=O)Cn2ccc3ccccc3c2=O)c(OC)c1`: the reporter increase is -7.83%. As for `CCCNC(=O)[C@@H]1[C@@H](CO)[C@@H]2Cn3c(ccc(-c4cccc(OC)c4)c3=O)[C@H]1N2C(=O)NCCC`, the figure is 1.23%; as for `C[C@H]1CN([C@@H](C)CO)C(=O)c2cc(NC(=O)Cn3cnnn3)ccc2O[C@H]1CN(C)C(=O)NC1CCCCC1`, -0.29%. As for `Cc1ccc2cc(/C=N/Nc3ccc(C(=O)O)cc3)c(Cl)nc2c1`, the figure is 63.2% (active). On to `C/C=C/c1cnc2c(c1)C(=O)N([C@H](C)CO)C[C@H](C)[C@@H](CN(C)C(=O)c1cccc(F)c1)O2`, for which the reporter increase was 1.29%. Consider `COc1ccc(S(=O)(=O)N(C)C[C@H]2Oc3ccc(NC(=O)Nc4ccccc4)cc3CC(=O)N([C@H](C)CO)C[C@@H]2C)cc1`, for which the reporter increase is -4.23%.
